# HP1b chromo inh: HP1-beta chromodomain-methylated histone interaction inhibition. AlphaScreen HP1-beta / biotin-H3K9me3 peptide binding. AID 540317. 390,000 compounds, 0.56% hits. Potency, µM (doses to about 114 µM), for inactives: at the top dose activity change, negative = inhibition, hits mostly inhibitors; also: potency is read from the fitted curve at half-maximal effect; nearly all actives have a fitted effect of over 70% in size
#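 Compound inhibition of the preformed complex between 50 nM HP1-beta and 50 nM biotinylated H3K9me3 peptide was read by AlphaScreen. Buffer was PBS pH 7.4 with 0.01% Tween-20. Incubations ran 30 min at room temperature, with 10 ug/mL donor/acceptor beads.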
# BAZ2B inh: BAZ2B (human) inhibition | Q9UIF8 | AlphaScreen BAZ2B-H3K14Ac peptide displacement | Potency, µM (doses to about 114 µM), for inactives: at the highest dose activity change, negative = inhibition, usual class: inhibitors | 360,000 compounds, 4.4% hits | AID 504333; also: potency is read from the fitted curve at half-maximal effect; % is scaled to controls: 0 for no effect and ±100 for the full control effect; nearly all actives have a fitted effect of over 60% in size
# Target sequence (Q9UIF8 whole entry, looked up): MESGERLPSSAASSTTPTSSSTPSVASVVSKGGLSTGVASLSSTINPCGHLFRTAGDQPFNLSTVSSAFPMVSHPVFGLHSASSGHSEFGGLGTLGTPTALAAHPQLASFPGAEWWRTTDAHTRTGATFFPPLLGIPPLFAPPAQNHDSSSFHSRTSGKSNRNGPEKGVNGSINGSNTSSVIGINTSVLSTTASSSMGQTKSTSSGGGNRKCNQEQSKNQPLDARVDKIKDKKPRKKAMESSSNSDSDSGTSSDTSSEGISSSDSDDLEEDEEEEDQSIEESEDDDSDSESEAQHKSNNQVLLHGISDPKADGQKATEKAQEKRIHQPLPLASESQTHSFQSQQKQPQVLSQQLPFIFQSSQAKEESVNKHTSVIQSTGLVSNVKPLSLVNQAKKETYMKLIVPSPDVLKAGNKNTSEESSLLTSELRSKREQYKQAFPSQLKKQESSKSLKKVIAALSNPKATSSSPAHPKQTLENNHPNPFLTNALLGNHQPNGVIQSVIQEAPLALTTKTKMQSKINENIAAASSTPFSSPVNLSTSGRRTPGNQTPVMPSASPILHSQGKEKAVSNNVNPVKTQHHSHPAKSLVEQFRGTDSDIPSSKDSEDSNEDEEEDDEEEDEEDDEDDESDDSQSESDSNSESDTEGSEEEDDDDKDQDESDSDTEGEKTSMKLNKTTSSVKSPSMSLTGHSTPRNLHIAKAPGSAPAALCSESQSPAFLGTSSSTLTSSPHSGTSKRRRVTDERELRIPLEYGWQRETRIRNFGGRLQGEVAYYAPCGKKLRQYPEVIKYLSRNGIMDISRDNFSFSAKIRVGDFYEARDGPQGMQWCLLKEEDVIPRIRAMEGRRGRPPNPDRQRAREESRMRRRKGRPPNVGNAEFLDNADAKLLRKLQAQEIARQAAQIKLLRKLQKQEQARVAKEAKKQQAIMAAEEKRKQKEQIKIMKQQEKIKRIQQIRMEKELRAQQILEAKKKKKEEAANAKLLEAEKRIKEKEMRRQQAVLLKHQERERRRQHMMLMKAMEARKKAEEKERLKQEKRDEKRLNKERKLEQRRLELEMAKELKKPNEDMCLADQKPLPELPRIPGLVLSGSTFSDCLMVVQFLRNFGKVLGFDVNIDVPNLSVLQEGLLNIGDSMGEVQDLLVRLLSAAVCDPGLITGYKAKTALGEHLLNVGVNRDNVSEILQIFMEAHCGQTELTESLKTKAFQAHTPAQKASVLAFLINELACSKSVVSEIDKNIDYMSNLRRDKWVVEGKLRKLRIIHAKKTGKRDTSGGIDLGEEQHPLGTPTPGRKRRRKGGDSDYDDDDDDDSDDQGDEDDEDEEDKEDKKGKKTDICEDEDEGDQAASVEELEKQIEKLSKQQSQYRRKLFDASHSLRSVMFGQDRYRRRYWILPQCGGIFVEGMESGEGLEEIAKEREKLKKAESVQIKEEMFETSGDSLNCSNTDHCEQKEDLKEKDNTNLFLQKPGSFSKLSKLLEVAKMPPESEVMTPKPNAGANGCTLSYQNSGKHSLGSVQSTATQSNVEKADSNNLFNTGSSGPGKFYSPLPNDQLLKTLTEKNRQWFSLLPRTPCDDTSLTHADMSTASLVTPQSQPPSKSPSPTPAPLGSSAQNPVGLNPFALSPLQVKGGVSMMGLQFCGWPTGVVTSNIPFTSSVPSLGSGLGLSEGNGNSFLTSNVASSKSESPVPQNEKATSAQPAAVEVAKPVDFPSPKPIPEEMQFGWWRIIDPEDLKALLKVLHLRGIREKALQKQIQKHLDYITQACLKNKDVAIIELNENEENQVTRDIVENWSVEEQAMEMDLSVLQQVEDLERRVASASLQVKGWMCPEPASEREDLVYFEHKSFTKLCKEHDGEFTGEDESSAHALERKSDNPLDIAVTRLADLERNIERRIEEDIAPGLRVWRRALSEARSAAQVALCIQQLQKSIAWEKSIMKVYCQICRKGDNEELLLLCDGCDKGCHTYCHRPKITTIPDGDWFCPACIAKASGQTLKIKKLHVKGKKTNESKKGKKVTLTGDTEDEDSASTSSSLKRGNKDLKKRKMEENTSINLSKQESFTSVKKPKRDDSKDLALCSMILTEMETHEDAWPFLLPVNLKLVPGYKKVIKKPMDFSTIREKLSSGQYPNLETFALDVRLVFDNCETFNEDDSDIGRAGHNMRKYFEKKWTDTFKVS
#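 Inhibition is scored as reduced AlphaScreen emission. The BAZ2B/b-H3(5-23)K14Ac complex (50 nM each) in PBS pH 7.4, 0.01% Tween-20 meets compound (up to 110 uM) for 30 min at RT before bead addition.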
# CtBP-E1A inh: blocks the CtBP interaction with E1A | AlphaScreen GST-E1A/His-CtBP binding, 1536-well; hits give low values | activity change, % (concentration not given with the values) | 340,000 compounds, 0.49% hits; in the data active = activity change below about -65%; inconclusive = mostly about -30% to -63%; also: % is scaled to controls: 0 for no effect and ±100 for the full control effect
#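 Steps: dispense buffer (Tris pH 8.0, NaCl 300 mM, TCEP 1 mM, BSA, Tween 20); add 5X protein mix (GST-E1A, His-CtBP, 125 nM each); pin 23 nL compound; 2 h at 37 °C, dark; add 5X beads (50 ug/mL); 1 h; read.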
# G9a inh: G9a (human) methyltransferase inhibition; G9a H3K9 monomethylation, AlphaScreen, 2 h; AID 504332; Q96KQ7; 350,000 compounds, 8.8% hits; Potency, µM (series often up to 102 µM), for the others: at the top dose activity, negative = inhibition, hits mostly inhibitors; also: potency is read from the fitted curve at half-maximal effect; % is scaled to controls: 0 for no effect and ±100 for the full control effect; nearly all actives have a fitted effect of over 75% in size
#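 Quantitative HTS format: methyltransferase activity on a biotin-tagged H3K9 peptide is measured by AlphaScreen, using a rabbit anti-monomethyl-H3K9 antibody with streptavidin donor and anti-IgG acceptor beads. Final levels are 20 nM enzyme, 500 nM peptide, 20 uM SAM; 2 h RT.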
# Six1-Eya2 inh: inhibitors of human Six1/Eya2 interaction; Q15475+O00167; AlphaScreen GST-Six1/His-Eya2 binding, biochemical; hits give low values; activity change, % (test concentration not listed); 360,000 compounds, 0.56% hits; AID 651725; in the data active = activity change below about -65%; inconclusive = mostly about -30% to -63%; also: % is scaled to controls: 0 for no effect and ±100 for the full control effect
#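 AlphaScreen luminescence read after one hour at 37 °C in darkness. Pin-transferred compounds met GST-Six1 and His-Eya2 protein (5X stock 250 nM/500 nM) plus glutathione donor and Ni-chelate acceptor beads (5X, 50 ug/mL).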
# JMJD2A Tudor inh: JMJD2A Tudor domain (human) inhibition; AlphaScreen JMJD2A-Tudor / H3K4me3 peptide binding; 390,000 compounds, 4.4% hits; Potency, µM (doses to about 114 µM), for the others: at the top dose activity change, negative = inhibition, actives largely listed as inhibitors; O75164; also: potency is read from the fitted curve at half-maximal effect; % is scaled to controls: 0 for no effect and ±100 for the full control effect; nearly all actives have a fitted effect of over 50% in size
# Numbers without * were called inactive; ? = inconclusive; · = not tested or not shown; [ ] = another dose, or the depositor's remark. Shown are actives, neighbours in structure and some others; about 10% of the full set was active somewhere. Unless noted, calls follow the shape of the dose curve; as a rule, active = well fitted inhibition curve with a large enough effect; inconclusive = small, poorly fitted or top-dose-only effect; inactive = no such curve, though single readings can be large or run the other way.
SMILES,HP1b chromo inh,BAZ2B inh,CtBP-E1A inh,G9a inh,Six1-Eya2 inh,JMJD2A Tudor inh
CCc1nn(CC(=O)Nc2ccc(C)c(F)c2)c(=O)c2cc3cc(C)ccc3n12,14.6%,-4.0%,·,-2.5%[59 µM],·,-12.4%
CNc1ccc(-c2cc(OC)ccc2OC)cn1,·,·,-3.2,·,-5.5,·
CCc1ccc(NC(=O)C(C)OC(=O)c2cccc(S(=O)(=O)N3CCc4ccccc4C3)c2)cc1 (configuration not stated),28.4%,15.0%,7.1,7.94µM*,-2.6,-18.9%
COc1cccc(OC)c1C(=O)Nc1cccc(-n2cnnn2)c1,20.0%[57 µM],-5.1%,·,-1.7%,-1.6,-14.5%
COc1ccc(N2CCN(C(=O)COC(=O)Cc3c(F)cccc3Cl)CC2)cc1,-13.1%,?,-3.3,50.1µM*,-9.9,?
O=C(COC(=O)c1cc(S(=O)(=O)N2CCOCC2)ccc1Cl)NCc1ccco1,32.8%,-1.0%,4.9,7.2%[0.501 µM],-0.3,-9.6%
Cc1ccc(NC(=O)CNCc2ccc(Cl)cc2Cl)cc1S(=O)(=O)N(C)C,35.5µM*,25.1µM*,1.3,10µM*,-0.6,20µM*
Cc1cccc(/N=C/c2sc3ccccc3c2O)n1,?,?,-8.0,31.6µM*,-7.1,?
CCNC(=O)CSc1nnc(CN2CCCCCC2=O)n1-c1ccccn1,2.4%,·,3.7,14.1%,-2.2,-1.4%[57.1 µM]
Cc1nnc(SCC(=O)NNC(=O)c2ccccc2)n1-c1ccccc1,28.3%,8.1%,17.6,-43.6%[59 µM],0.0,50.1µM*
CCn1c(COc2ccccc2C)nnc1SCC(=O)N1CCN(c2ccccc2)CC1,16.4%,-9.1%,-1.7,9.5%[12.7 µM],-7.4,-29.7%
OCCN(CC#CCC(O)(c1ccccc1)C1CCCC1)CCO (configuration not stated),8.5%,-0.5%,-4.7,17.9%[12.7 µM],3.0,-8.7%
O=C1CSC(=S)N1c1cccc(F)c1,44.8%,-6.5%,0.7,·,-0.8,-10.0%
N#CCCN(Cc1cccnc1)C(=S)NC(=O)c1ccc(S(=O)(=O)N2CCCC2)cc1,20.2%,-0.7%,1.4,28.2µM*,2.3,-4.5%
O=C(NNC(=S)Nc1cccc(C(F)(F)F)c1)c1cccc(Cl)c1,?,-27.9%,-17.7,?,-18.6,-33.1%
Cc1ccc(-c2cnc(-c3ccccc3C(=O)O)o2)cc1,20.4%,-15.7%,0.5,50.1µM*,-0.7,-20.2%
CCOc1ccc(CNCc2c(C(=O)O)c(C)n(Cc3c(F)cccc3Cl)c2C)cc1OC,-6.9%,-34.7%,·,-25.0%[59 µM],·,?
Cc1ccc(C)c(S(=O)(=O)N2CCN(C(=O)CN3C(=O)C4CC=CCC4C3=O)CC2)c1 (configuration not stated),-1.9%,3.9%,2.1,50.1µM*,-3.4,-4.1%
CCOC(=O)c1ccc(NC(=O)C2CCCN(c3ncnc4onc(-c5ccc(F)cc5)c34)C2)cc1 (configuration not stated),32.1%,5.9%[57.1 µM],·,-3.3%[59 µM],·,2.6%
Brc1ccc(-c2csc(N/N=C/c3ccco3)n2)cc1,10.9%,8.91µM*,-3.7,?,-17.8,-32.4%
Cc1cc(C)nc(SCSc2nc(C)cc(C)n2)n1,14.3%,7.4%,-0.5,-16.2%[59 µM],10.8,-7.1%
Cc1ccc(C2/C(=C(/O)c3ccc(Cl)cc3)C(=O)C(=O)N2CC2CCCO2)o1 (configuration not stated),37.2%,-13.4%,-2.6,7.5%[59 µM],-4.3,-13.2%
COc1ccc(N2C(=O)/C(=C/c3cccs3)NC2=S)cc1,?,?,1.1,1.78µM*,-3.1,79.4µM*
CCOC(=O)C1CCCN(C(=O)/C(=C/c2ccco2)NC(=O)c2ccccc2)C1 (configuration not stated),3.7%,-18.5%,-2.3,39.8µM*,0.4,-24.7%
O=C1OCCC1Sc1nnc(-c2ccc(Cl)cc2)n1Cc1ccccc1 (configuration not stated),51.8%,11.1%,4.8,11.2µM*,1.9,-1.7%
SMILES,HP1b chromo inh,BAZ2B inh,CtBP-E1A inh,G9a inh,Six1-Eya2 inh,JMJD2A Tudor inh
CCCOC(=O)C(C)Sc1n[nH]c(=O)[nH]c1=O (configuration not stated),47.7%,6.5%,8.8,?,3.9,14.4%
CCC(C)(C)n1nnnc1C(c1ccc(OC)c(OC)c1)N1CCN(c2ccc(F)cc2)CC1 (configuration not stated),-3.4%,5.6%,-3.6,22.4µM*,-14.7,?
CCn1c(SCC(=O)N(C)CC(=O)Nc2ccc(OC)cc2)nnc1-c1ccco1,33.6%,10.0%,-1.0,20µM*,0.5,-6.2%
CCOc1ccc(C2c3c(ncn(-c4ccccc4)c3=N)Oc3ccc4ccccc4c32)cc1OCC (configuration not stated),·,·,·,·,·,39.8µM*
CC1(c2nnc(-c3cccc(Cl)c3)o2)CC(c2ccccc2F)=NO1 (configuration not stated),116.6%,·,0.0,·,1.1,31.0%
CCN(CC)CCC=C(c1cccs1)c1cccs1,?,·,3.4,·,19.6,0.891µM*
COc1ccc(CNC(=O)c2cccc(N(C)C)c2)cc1,37.2%,?,-2.3,7.08µM*,-2.3,-29.3%
CCC(=O)NC(c1ccccc1)c1c(O)ccc2ccccc12 (configuration not stated),14.6%,-3.9%,1.1,4.9%,-2.6,-28.7%
CCN=C1S/C(=C\c2ccc(Sc3ccc(Cl)cc3)o2)C(=O)N1CC,162.7%,26.6%,12.7,148.3%,3.4,46.3%
COC(=O)c1ccc(-c2ccc(C(c3c(C)[nH][nH]c3=O)c3c(C)[nH][nH]c3=O)o2)cc1,-26.4%,8.91µM*,?,1.41µM*,?,31.6µM*
O=C(NCCN1CCC(n2c(=O)[nH]c3ccccc32)CC1)c1ccc(Cl)c(Cl)c1,·,·,-19.3,·,-1.2,·
CCOc1ccc2c(c1)nc(SCC(=O)c1ccc(Br)s1)n2C,-21.3%,-38.6%,-12.1,39.8µM*,-0.6,39.8µM*
CCOc1ccc(NC(=O)NCCCN2CCN(c3ccc(F)cc3)CC2)cc1,9.9%,-25.8%,·,?,·,-28.8%
O=S(=O)(c1ccccc1)N1CCN(Cc2c(O)ccc3ccccc23)CC1,21.6%,·,-5.6,·,-9.2,-12.8%
O=C(O)C1=C[C@@H](c2ccc(F)cc2)C[C@@H](OCCCCO)O1,20.9%,79.4µM*,-5.4,?,-3.7,?
CCOC(=O)Cc1c(C)nc2c(-c3ccccc3)c(-c3ccccc3)[nH]n2c1=O,23.4%,-2.6%,?,17.0%,-75.2*,-9.6%
O=C(NCc1ccccc1)C1Nc2ccc(OC(F)(F)F)cc2C2C=CCC12 (configuration not stated),15.7%,·,2.3,·,-4.6,-31.0%
Cc1ccc(CNC(=O)c2ccc(N3CCc4ccccc43)c([N+](=O)[O-])c2)cc1,31.6µM*,10µM*,?,8.91µM*,?,8.91µM*
Oc1ccc(/C=N/N2CCN(C3c4ccccc4-c4ccccc43)CC2)cc1O,50.1µM*,39.8µM*,-4.2,·,-9.5,39.8µM*
CCOC(=O)c1ccc(NC(=O)c2cnn3c(=O)c4c(n(CC)c23)CCN(Cc2ccc(OC)cc2)C4)cc1,4.8%[57 µM],-18.2%,·,6.5%[59 µM],·,-29.4%
CC(C(=O)Nc1ccccc1F)N1CCN(C)CC1 (configuration not stated),·,50.1µM*,·,?,·,·
